Data published in PubChem BioAssay AID1823 (The Scripps Research Institute Molecular Screening Center, 2009).
The whole screen tested about 16,000 compounds, of which about 70 (0.4%) were called active. Shown is part of a subset that was picked to be rich in actives. Unmarked numbers belong to inactive results. Cut-off read from the data, not from the text of the source: active = inhibition above about 75%; inactive = the rest.

experiment: counter-screen for Nox1 inhibitors: inhibitors of luminol chemiluminescence (AID 1823); settings: HRP/luminol/H2O2 chemiluminescence counterscreen; at 6.7 µM; stronger effect = higher value

Compared with `CCOC(=O)NC(=O)/C(=C/NC(C)C)C(=O)OCC`, `CCOC(=O)NC(=O)/C(=C/NCc1cccs1)C(=O)OCC` is lower in inhibition: 2.4% for the first, 1.42% for the second.

Compared with `CSc1nnc(SC)n1CCNC(=O)Nc1cccc(Cl)c1`, `CS(=O)(=O)c1ccc(C(=O)Nc2cccc(Cl)c2)cc1` is lower in inhibition: 3.79% for the first, 2.61% for the second.

First: CCCCc1c(O)cc(-c2ccccc2)n(Cc2ccccc2)c1=O
Second: O=C(Nc1ccccc1-c1ccccc1)c1cccs1
The inhibition of the first is higher: 7.84% for the first, 0.86% for the second.

Compared with `COc1ccc(OC(=O)/C=C/c2sc3ccccc3c2C)cc1`, `Cc1ccc(S(=O)(=O)NNC(=O)c2ccccc2N)cc1` is higher in inhibition: -0.97% for the first, 37.9% for the second.

Going from `Cc1nc(C(F)(F)F)ccc1NC(=O)/C=C\C(=O)O` to `Cc1cc(C)nc(NC(=S)c2ccc(NC(=O)/C=C/C(=O)O)cc2)n1`, the inhibition falls from 1.91% to -2.67%.

First: CCc1cnc(NS(=O)(=O)c2cc(Cl)sc2Cl)nc1-c1c(F)cccc1F
Second: Cc1cc(C)nc(N/C=C(\C#N)S(=O)(=O)c2ccc(Cl)cc2)n1
The inhibition of the first is lower: -0.98% for the first, 2.84% for the second.

First: O=C(NCc1cccnc1)Nc1cccc(NC(=O)NCc2cccnc2)c1F
Second: O=C(NCc1csc(-c2cccs2)n1)Nc1ccccc1-c1ccccc1
The inhibition of the first is higher: 1.8% for the first, 0.51% for the second.

Going from `COc1cccc2c1c(NS(=O)(=O)c1cn(C)cn1)nn2C` to `CCCN(CCC)S(=O)(=O)c1ccc(C(=O)Oc2c(C)cccc2OC)cc1`, the inhibition rises from -21.4% to -5.62%.

Going from `O=[N+]([O-])c1ccc2c(c1)CCN2S(=O)(=O)c1ccccc1` to `O=C(CCSc1nc2ccccc2o1)N1CCc2cc([N+](=O)[O-])ccc21`, the inhibition rises from -4.92% to -3.32%.

First: CNC(=O)c1ccccc1Sc1ccccc1C(=O)NC
Second: COc1ccc(CCNC(=O)c2ccccc2-c2ccccc2C(=O)O)cc1OC
The inhibition of the first is higher: -0.03% for the first, -7.76% for the second.

Going from `Cc1nc(-c2ccc(NC(=O)COCC(=O)O)cc2)cs1` to `COC(=O)c1sccc1NC(=S)Nc1ccc(C)cc1`, the inhibition falls from 21.6% to -25.1%.

Going from `O=C1C(Cl)=C(Oc2cc(Cl)c(Cl)cc2Cl)C(=O)c2ccccc21` to `CC(=O)Nc1ccc(S(=O)(=O)NNc2c(Cl)cncc2Cl)cc1Cl`, the inhibition rises from 0.81% to 10.2%.

Compared with `Cn1ncc(Br)c1NC(=O)C(C)(C)C`, `CC(C)(C)c1ccc(NC(=O)c2ccco2)c(NC(=O)C(Cl)(Cl)Cl)c1` is lower in inhibition: 4.37% for the first, -4.94% for the second.

First: N#Cc1ccc(-c2csc(COc3ccccc3Cl)n2)cc1
Second: c1ccc2sc(-c3csc(-c4ccc5c(c4)OCCO5)n3)nc2c1
The inhibition of the first is lower: -1.21% for the first, 3.06% for the second.

Compared with `CS(=O)(=O)Nc1ccc(/C(N)=N/OC(=O)c2cccs2)cc1`, `Cc1cc(/C(N)=N/OC(=O)c2cccs2)c(-c2ccccc2)o1` is lower in inhibition: 2.83% for the first, -4.79% for the second.

First: N#CCCSc1sc(=S)sc1SCCC#N
Second: Cc1c(C)c(C)c(CSC(=N)CC#N)c(C)c1C
The inhibition of the first is higher: 3.43% for the first, -1.01% for the second.

First: C/C(=N\O)C(C)(C)Nc1ccc(C(C)(C)C)cc1
Second: COc1ccc(Cc2nc(C(C)(C)C)cs2)cc1
The inhibition of the first is higher: -0.65% for the first, -2.22% for the second.

Compared with `O=c1[nH]c2c(=O)[nH]c(=S)[nH]c2nc1/C=C(\O)c1ccccc1`, `Cc1ccc(Oc2c(C)[nH]c(=S)[nH]c2=O)cc1` is higher in inhibition: -2.84% for the first, -0.85% for the second.

Going from `O=C(Nc1ccc(F)cc1OC(F)(F)F)N1CCC(O)CC1` to `O=C(Nc1ccccc1N1CCOCC1)C1CCN(c2nccc(C(F)(F)F)n2)CC1`, the inhibition rises from -1.8% to -1.03%.

First: CCOC(=O)c1c(C)csc1NC(=O)CC(=O)C(F)(F)F
Second: CCOC(=O)c1cc(CC)sc1NC(=O)c1cccc(C(F)(F)F)c1
The inhibition of the first is higher: -0.11% for the first, -4.21% for the second.

First: CCOC(=O)c1c(NC(=S)Nc2ccccc2)sc2c1CCN(C)C2
Second: CCOC(=O)c1cc(C)n(-c2cccc([N+](=O)[O-])c2)c1-c1ccccc1
The inhibition of the first is lower: 0.9% for the first, 1.22% for the second.

Going from `CCSC(=O)NCc1ccccc1` to `Cc1ccccc1NC(=O)NCc1ccco1`, the inhibition falls from -0.89% to -0.91%.

First: Cc1onc(-c2ccccc2Cl)c1NC(=O)N1c2ccc(F)cc2CCC1C (centres undefined)
Second: Cn1cc(Br)c(-c2cccc(NC(=O)c3ccccc3Cl)c2)n1
The inhibition of the first is higher: 8.92% for the first, -4.85% for the second.

Going from `Nc1nc(C23CC4CC(CC(C4)C2)C3)cs1` to `O=C(O)C1CC2CC1CCC2O` (centres undefined), the inhibition falls from -1.09% to -5.03%.

First: CC(C)n1c(SCC(=O)c2cccc([N+](=O)[O-])c2)nc2cc(C(F)(F)F)ccc21
Second: O=[N+]([O-])c1cc(C(F)(F)F)ccc1OCCO
The inhibition of the first is higher: 2.2% for the first, -3.63% for the second.

Going from `CC(C)CCOS(=O)(=O)c1ccc2c(c1)Cc1cc(S(=O)(=O)OCCC(C)C)ccc1-2` to `CCc1ccc(S(=O)(=O)Nc2ccc(C)c(NS(C)(=O)=O)c2)cc1`, the inhibition rises from -0.63% to 6.77%.

First: O=C(CSC(=S)N1CCCCC1)c1c(F)cccc1F
Second: O=C(/C=C/c1cccc2ccccc12)N1CCCCC1
The inhibition of the first is higher: 26.8% for the first, 2.1% for the second.

First: O=C(c1cc(-c2cccs2)on1)N1CCCCC1
Second: COC(=O)c1cc(S(=O)(=O)NCc2csc(-c3cccs3)n2)oc1C
The inhibition of the first is higher: 3.17% for the first, 2.46% for the second.

Going from `N#CC(C#N)=CNc1c(F)cccc1Cl` to `CC(C)S(=O)(=O)/C(C#N)=C/c1ccccc1OC(F)(F)F`, the inhibition rises from -4.02% to -0.54%.

Going from `CCOC(=O)C1=C(C)NC(C)=C(C(=O)OCC)C1c1ccccn1` to `CCOC(=O)c1c(C)nn(-c2ncccc2NC(=O)Nc2cccc(Cl)c2Cl)c1C`, the inhibition falls from 0.07% to -3.12%.

Going from `COC(=O)c1cnc(N2CCCN(C(=O)C3COc4ccccc4O3)CC2)nc1C(F)(F)F` (centres undefined) to `Cc1nc(C(F)(F)F)ccc1C(=O)NC1CCCc2ccccc21` (centres undefined), the inhibition rises from 1.21% to 3.59%.

Going from `O=[N+]([O-])c1ccc(-c2ccc(I)cc2)cc1` to `CC(C)c1ccc(N2C(=O)/C(=C\c3ccc(-c4ccc([N+](=O)[O-])cc4)o3)SC2=S)cc1`, the inhibition rises from -6.68% to 2.47%.

Compared with `CC(C)NC(=O)NNc1c(Cl)cncc1Cl`, `CNC(=S)NNC(=O)c1cc(C)on1` is higher in inhibition: -1.24% for the first, 11% for the second.

Going from `CN(C)c1cc(-c2cc(Cl)sc2Cl)oc(=O)c1Cl` to `COC(=O)c1sc(S(C)=O)c(-c2ccon2)c1C` (centres undefined), the inhibition rises from -5.79% to 0.42%.

Going from `O=C(NNC(=S)Nc1ccccc1Cl)c1ccc(OC(F)(F)F)cc1` to `Cn1nnnc1SCC(=O)Nc1ccc(OC(F)(F)F)cc1`, the inhibition falls from 2.9% to -2.01%.

Going from `CCc1cccc(C)c1N(C(C)=O)C1=NCCC(=O)S1` to `CCOC(=O)Cn1cc(Cl)ccc1=O`, the inhibition falls from -4.86% to -6.12%.

Going from `O=[N+]([O-])c1ccc(C2CC2(Br)Br)cc1` (centres undefined) to `CC(CC(=O)O)Oc1ccc(Cl)cc1[N+](=O)[O-]` (centres undefined), the inhibition rises from 0.05% to 0.37%.

First: CSC(C)C(=O)/C=C/N(C)C (centres undefined)
Second: CC(C)S(=O)(=O)/C(C#N)=C/NN1CCOCC1
The inhibition of the first is lower: -4.32% for the first, 41% for the second.

Going from `Cc1noc(C)c1S(=O)(=O)N1CCN(C2c3ccccc3-c3ccccc32)CC1` to `CC(=O)N1c2ccccc2C=Cc2ccccc21`, the inhibition rises from 0.21% to 2.77%.

First: COc1cccc(C(=O)c2sc3nsc(SCc4ccc(F)cc4)c3c2N)c1
Second: CC(C)(C)C(=O)NNC(=O)c1ccc(Oc2ccc(C3SCCS3)cc2)o1
The inhibition of the first is higher: 9.11% for the first, -19.4% for the second.

Compared with `O=C(Nc1ccc2c(c1)OCCO2)c1cnccn1`, `O=C(O)CSC(SCC(=O)O)c1ccc2c(c1)OCO2` is lower in inhibition: 1.1% for the first, 0.02% for the second.

Going from `CSc1nc(-n2nc(C)cc2C)nc(-c2ccco2)c1C#N` to `N#C/C(=C\C=C\c1ccccc1)c1nc2ccccc2[nH]1`, the inhibition rises from 1.13% to 2.56%.

First: O=C(O)CCc1cccnc1
Second: Cn1nccc1NC(=O)CC(CC(=O)O)c1ccccc1 (centres undefined)
The inhibition of the first is lower: -4.95% for the first, -2.7% for the second.

Compared with `CCCCCCCCCCCCCC#CC(O)C(N)CO` (centres undefined), `CCCCCCCN=C(C)c1ccccc1O` is lower in inhibition: 2.24% for the first, -3.37% for the second.

Compared with `O=C(CSc1nc2ccccc2o1)N1CCC(n2cccc2)CC1`, `c1ccc2c(c1)NC(C1Nc3ccccc3O1)O2` (centres undefined) is lower in inhibition: 10% for the first, 8.91% for the second.

First: CC(=O)NC12CC3(C)CC(C)(CC(C)(C3)C1)C2
Second: CC(=O)c1cc([N+](=O)[O-])c(NC2CCCCC2)s1
The inhibition of the first is lower: 2.16% for the first, 3.91% for the second.

Compared with `COc1cc(CC/C(C)=N/O)ccc1O`, `CCCc1nc(N)ncc1C(=O)OCC` is lower in inhibition: 2.62% for the first, -1.66% for the second.

Going from `O=C(Nc1ccc(I)cc1Cl)C(=S)NCc1cccs1` to `O=S(=O)(Oc1cccc(C(F)(F)F)c1)c1cc(S(=O)(=O)c2ccccc2)cs1`, the inhibition rises from -1.16% to 3.95%.

Going from `CC(C)CC(F)Cc1cnc(=O)[nH]c1` (centres undefined) to `NNC(=O)c1cc(OCC(F)(F)F)nc(OCC(F)(F)F)c1`, the inhibition rises from -1.51% to 9.46%.

First: N#Cc1c(C2CCCCC2)[nH]c(=S)[nH]c1=O
Second: CNC(=O)NNC(=O)Cn1nnc(N2CCCCC2)n1
The inhibition of the first is lower: 11.2% for the first, 14.1% for the second.

Compared with `COC(=O)/C=C/c1cn(C2OCC(CO)C2O)c(=O)[nH]c1=O` (centres undefined), `CC1=NCCNC(C)=C1N1CCOCC1` is lower in inhibition: -0.07% for the first, -0.98% for the second.

Work on `NC(=O)c1sccc1Br` yielded an inhibition of -1.3%.

In the case of `CCOC(=O)c1c(NC(=S)NC)sc2c1CCCC2`, the inhibition is reported as 97.7% (active).
